The entries come from a sample that favours hits as a whole.
TcdB inh: TcdB glycohydrolase inhibitors, primary screen, biochemical, single point, plate reader. TcdB glycohydrolase enzymatic assay. inhibition, % at 9.99 µM. 0.24% of 350,000 active. AID 652162, 2013; in the data active means inhibition above about 10%
BoNT F protease: BoNT/F light chain protease inhibitors, primary screen, biochemical, flow cytometry, MLPCN library; Botulinum neurotoxin type F light chain protease (Clostridium botulinum); Multiplex microsphere protease cleavage assay; inhibition, % at 10 µM; 0.22% of 360,000 active; AID 588497, 2011; in the data active means inhibition above about 35%, passing the limit was not always enough; inconclusive means no clear call, values can overlap the other calls
Autofluor counter: flagged as autofluorescent in microsphere protease counterscreen; compound autofluorescence counterscreen, microsphere flow cytometry; hits give high values; fluorescence intensity (test concentration not listed); 3.1% of 360,000 active; in the data active means fluorescence intensity above about 16000; inconclusive means no clear call, values can overlap the other calls
Anthrax LF inh2: Bacillus anthracis LF protease inhibitors, primary screen, biochemical, multiplex microsphere, MLPCN library; multiplex microsphere protease cleavage assay; inhibition, % at 10 µM; Lethal factor (Bacillus anthracis), P15917; 0.12% of 360,000 active
BoNT A protease: BoNT/A light chain protease inhibitors, primary screen, biochemical, flow cytometry, MLPCN library; Botulinum neurotoxin type A light chain protease (Clostridium botulinum A str. ATCC 3502); multiplex microsphere protease substrate cleavage; inhibition, % at 10 µM; 0.17% of 360,000 active; AID 588499, 2011
Large screens that a line does not name were inactive. Unless noted, no stated cut-off is given here; in the data, active means inhibition above about 30%; inconclusive means no clear call, values can overlap the other calls; inactive means below that.

CCOc1ccccc1-n1c(=S)sc2c(=O)n(-c3ccc(F)cc3)c(SCC(=O)O)nc21	TcdB inh 20
COc1ccc(C(=O)N/C(=C/c2cccs2)C(=O)NCCCn2ccnc2)cc1OC	Autofluor counter 20263 (no result: TcdB inh)
Cc1ccccc1C(=O)NC(=S)N(C)C1CCCCC1	none
O=C(NCc1ccc2c(c1)OCO2)c1cc(-n2cnnc2)ccc1Cl	Autofluor counter 19482 (no result: TcdB inh)
C[C@@H]1CN([C@@H](C)CO)C(=O)c2cc(C#CC3CCCC3)cnc2O[C@@H]1CN(C)S(=O)(=O)c1cccc(F)c1	none (no result: BoNT F protease, Autofluor counter, Anthrax LF inh2, BoNT A protease)
O=C(Cn1nc(-c2ccccc2)ccc1=O)NCCN1CCN(Cc2ccccc2)CC1	none
CCOc1ccc(N(CC(=O)NCc2ccco2)S(=O)(=O)c2ccc(OC)c(OC)c2)cc1	none (no result: TcdB inh)
Cc1ccc(CN(C)C(=O)c2ccccc2Oc2ccccc2)o1	Autofluor counter 21202 (no result: TcdB inh)
Cc1nn(C)c(Cl)c1NC(=O)OCc1ccc(Cl)cc1Cl	Autofluor counter 23382, BoNT A protease inconclusive (no result: TcdB inh)
O=C(NCCCn1ccnc1)c1cc2c(s1)CCCCC2	Autofluor counter 25451 (no result: TcdB inh)
Cn1nc(C(C)(C)C)cc1C(=O)NCc1ccc(N2CCCC2=O)cc1	Autofluor counter 23561, BoNT A protease inconclusive (no result: TcdB inh)
COc1cc(NC(=O)Nc2cccc(C(C)=O)c2)cc(OC)c1OC	Autofluor counter 21687 (no result: TcdB inh)
Nc1c(N2CCOCC2)cc(Cl)c2nonc12	Autofluor counter 23187, BoNT A protease inconclusive (no result: TcdB inh)
CC(=O)Oc1ccc(OC(C)=O)c(SCCCCCN2CCOCC2)c1	Autofluor counter 23369
CCn1c(=O)cc(OCC(=O)NC2CCCCC2)c2ccccc21	Autofluor counter 16641 (no result: TcdB inh)
C(=N\n1cnnc1)/c1ccc(-c2ccccc2)cc1	none (no result: TcdB inh)
Nc1nnc(SCC(=O)N2CCN(Cc3ccccc3)CC2)s1	Autofluor counter 16406, BoNT A protease inconclusive (no result: TcdB inh)
Cc1onc(-c2ccccc2)c1C(=O)N1CCN(C/C=C/c2ccccc2)CC1	none
O=C(COC(=O)c1nc(Cl)ccc1Cl)c1ccc(Cl)s1	none
CC(C)NC(=O)N(C)C[C@@H]1OCCCC[C@@H](C)Oc2ccc(N(C)C)cc2C(=O)N([C@@H](C)CO)C[C@H]1C	none (no result: BoNT F protease, Autofluor counter, Anthrax LF inh2, BoNT A protease)
CCCNC(=O)C1(C)CCCN(C(=O)c2ccccc2OC(F)(F)F)C1 (stereo unspecified)	TcdB inh 12
O=C(C[C@@H]1C[C@@H]2c3cc(NC(=O)C4CCOCC4)ccc3O[C@@H]2[C@H](CO)O1)NC1CCCC1	none (no result: BoNT F protease, Autofluor counter, Anthrax LF inh2, BoNT A protease)
Cc1ccc2nc(/C(C#N)=C\c3cc(C)n(-c4cccc([N+](=O)[O-])c4)c3C)[nH]c2c1	Autofluor counter 16239, BoNT A protease inconclusive (no result: TcdB inh)
COc1cccc2cc(-c3nnc(SCC(=O)Nc4cc(C(F)(F)F)ccc4Cl)n3N)oc12	Autofluor counter 23578 (no result: TcdB inh)
S=c1[nH]nc(Cc2n[nH]c(=S)n2-c2ccccc2)n1-c1ccccc1	none
CC(C)c1cn(CC[C@H]2CC[C@H](NS(=O)(=O)c3ccccc3)[C@H](CO)O2)nn1	none (no result: BoNT F protease, Autofluor counter, Anthrax LF inh2, BoNT A protease)
COc1ccc(-c2cc(C3CCN(c4ccc(C(C)=O)cc4[N+](=O)[O-])CC3)[nH]n2)cc1	none (no result: TcdB inh)
C[C@@H]1CN([C@@H](C)CO)C(=O)c2cc(NC(=O)C3CC3)ccc2O[C@H]1CN(C)Cc1ccccc1	none (no result: BoNT F protease, Autofluor counter, Anthrax LF inh2, BoNT A protease)
Cc1ccc(S(=O)(=O)Nc2ccc3c(c2)C(=O)N([C@@H](C)CO)C[C@@H](C)[C@H](CN(C)S(=O)(=O)c2ccc(F)cc2)O3)cc1	none (no result: BoNT F protease, Autofluor counter, Anthrax LF inh2, BoNT A protease)
CC(C)NC(=O)N[C@@H]1CC[C@H](CCNC(=O)C2CCOCC2)O[C@H]1CO	none (no result: BoNT F protease, Autofluor counter, Anthrax LF inh2, BoNT A protease)
O=C(Nc1ccc(N2CCOCC2)nc1)c1ccc(F)cc1	Autofluor counter 22364 (no result: TcdB inh)
Cc1ccc(NC(=O)c2cc3nc(C)cc(C)n3n2)cc1	Autofluor counter 20310 (no result: TcdB inh)
O=C(CCCn1c(=S)[nH]c2cc3c(cc2c1=O)OCO3)NCc1ccco1	Autofluor counter inconclusive
Cc1ccc(S(=O)(=O)N(C)C[C@@H]2OCCCC[C@H](C)Oc3ccc(NC(=O)CCC(F)(F)F)cc3C(=O)N([C@@H](C)CO)C[C@@H]2C)cc1	none (no result: BoNT F protease, Autofluor counter, Anthrax LF inh2, BoNT A protease)
Cc1ccc(-c2[nH]nc3c2C(c2ccsc2)C(C#N)=C(N)O3)cc1 (stereo unspecified)	none
CC1(C(=O)O)COC(c2ccc([N+](=O)[O-])cc2)OC1 (stereo unspecified)	Autofluor counter 16243 (no result: TcdB inh)

Bioassay records deposited in PubChem by several laboratories.
